According to PubChem BioAssay AID1159524 (National Center for Advancing Translational Sciences (NCATS), 2015):
Among all 410,000 compounds or so, about 5,100 (1.2%) were called active. A call without a number means that no potency is given here. Inconclusive results (about 8%) are left out. Calls follow the shape of the full dose curve; tested in HEK293T cells. The full list was thinned out, with actives kept by preference.

Experiment: High Throughput Screening for Foot and Mouth Disease Virus Antivirals; also: read-out not given here; nearly all actives have a fitted effect of over 45% in size
Details: FMDV antiviral cell-based qHTS; series mostly up to 57.9 µM
Potency is read from the fitted curve at half-maximal effect.

| SMILES | Potency | activity change, negative = inhibition |
| --- | --- | --- |
| CC(=O)Nc1ccc(-c2csc(NC(=O)Nc3ccccc3)n2)cc1 | 15.8 µM (active) |  |
| COc1ccc(CNC(=O)c2cc3cccc(OC)c3oc2=O)cc1 | inactive |  |
| Cc1no[n+]([O-])c1COc1ccccc1/C=C1\NC(=S)NC1=O | inactive |  |
| COC(=O)c1ccccc1C(=O)NCc1nc(N2CCCC2)c2cccc(C)c2n1 | inactive |  |
| O=C(CCl)Nc1ccc(Sc2ccc(NC(=O)CCl)cc2)cc1 | 7.94 µM (active) |  |
| CN1CCCC1CCO[C@@](C)(c1ccccc1)c1ccc(Cl)cc1 (stereo partly drawn) | inactive |  |
| CN(c1ccccc1)S(=O)(=O)c1cc(C(=O)OCC(=O)N2CCN(C(=O)c3ccco3)CC2)ccc1Cl | 25.1 µM (active) |  |
| Cc1ccc(S(=O)(=O)NCCC(=O)Nc2cccc(S(N)(=O)=O)c2)cc1C | inactive |  |
| N#CC(C#N)=Cc1cc(O)c(O)c([N+](=O)[O-])c1 | inactive |  |
| CC1=Nc2cc(C(=O)N3CCC(C)CC3)ccc2Sc2ccc(Cl)cc21 | inactive |  |
| CCNS(=O)(=O)c1ccc(CCC(=O)N2CCN(c3ccc(OC)cc3)CC2)cc1 | inactive |  |
| Cc1ccc(C)c(OCC(=O)Nc2sc3c(c2C#N)CCCC3)c1C | inactive |  |
| COCCNC(=O)c1ccc2c(c1)N=C(C)c1cc(C)ccc1S2 | inactive |  |
| Cc1cccc(Cc2c(C)nc3nc(SCc4ccccc4Cl)nn3c2C)c1 | inactive |  |
| O=C(Nc1ccccc1)N1CCN(C2c3ccccc3-c3ccccc32)CC1 | inactive |  |
| CCOc1ccc(CNC(=O)c2cccc(Nc3nc4ccccc4n4nnnc34)c2)cc1OC | 7.08 µM (active) |  |
| Cc1sc2ncnc(N3CCC(C(=O)NNC(=O)c4ccc(F)cc4)CC3)c2c1C | 20 µM (active) |  |
| CCOc1ccc(NC(=O)C(C)N2C(=O)c3ccccc3C2=O)cc1 (stereo not drawn) | inactive |  |
| CC(O)(c1cccc(F)c1)c1nc(-c2ccc3c(c2)OCO3)cs1 (stereo not drawn) | inactive |  |
| O=C(CCS(=O)(=O)c1ccccc1)N(Cc1cccnc1)c1nc2c(F)cccc2s1 | inactive |  |
| CN(C)S(=O)(=O)c1ccc(NC(=O)COC(=O)c2n[nH]c3ccccc23)cc1 | 22.4 µM (active) |  |
| CN1[C@@H]2CC[C@H]1CC(OC(=O)c1cc(Cl)cc(Cl)c1)C2 (stereo partly drawn) | inactive |  |
| C[C@@H]1CN(Cc2ccc3c(c2)CN(Cc2ccc(Oc4ncccn4)cc2)CCO3)C[C@H](C)O1 | inactive |  |
| Cc1ccc(NC(=O)CN2c3ccccc3S(=O)(=O)c3ccccc32)cc1F | inactive |  |
| CC(=O)c1c(O)c(C)c(O)c(Cc2c(O)c3c(c(C(=O)/C=C/c4ccccc4)c2O)OC(C)(C)C=C3)c1O | inactive |  |

| SMILES | Potency | activity change, negative = inhibition |
| --- | --- | --- |
| CC(=O)NC(c1ccccc1)c1nc(-c2ccccc2C)cs1 (stereo not drawn) | inactive |  |
| COc1cccc(N(CC(=O)NC2CCCC2)C(=O)CCCC(=O)Nc2ccccn2)c1 | inactive |  |
| Cc1ccnc(NS(=O)(=O)c2ccc(NC(=O)c3ccc(S(=O)(=O)N(C)C)cc3)cc2)n1 | inactive |  |
| Fc1ccc(-c2csc(-c3ccc(C4SCCS4)cc3)n2)cc1F | inactive |  |
| COc1cc2c(=O)n(C)c3ccccc3c2cc1OC | inactive |  |
| CC1(C)C=CC(=O)[C@]2(C)C1CC(=O)[C@]1(C)C2CC[C@@]2(C)C(c3ccoc3)OC(=O)C3OC321 (stereo partly drawn) | inactive |  |
| CCOC(=O)C1CCCN(C(=O)c2cncc(Br)c2)C1 (stereo not drawn) | inactive |  |
| CC(C)c1csc(CN2CCC(CO)(Cc3ccccc3)CC2)n1 | inactive |  |
| CC(=O)N1CCCc2cc(S(=O)(=O)N3CCC(C(=O)NC4CCCCC4)CC3)ccc21 | inactive |  |
| CCCCC/C=C\C/C=C\C/C=C\C/C=C\CCCCCC(=O)NCCO |  | -8.95% [at 6.7 µM] (inactive) |
| Cc1cnc(C)c(-c2cc(F)c3c(c2)CC(CNC(=O)c2cccc(Cn4cccn4)c2)O3)n1 (stereo not drawn) | inactive |  |
| COc1ccc(NC(=O)C2=CC(c3ccc(OC)c(OC)c3)=NS(=O)(=O)N2C)cc1 | 31.6 µM (active) |  |
| COc1ccccc1N1CCN(c2ncnc3sc(C)c(-c4ccccc4)c23)CC1 | 20 µM (active) |  |
| COc1ccc(N(Cc2ccc(N(C)C)cc2)C(=O)c2ccc(S(C)(=O)=O)cc2)cc1 | inactive |  |
| CC(=O)N1CCN(Cc2cc(=O)oc3cc(C)ccc23)CC1 | inactive |  |
| O=C(c1cc(C(F)(F)F)cc(C(F)(F)F)c1)N1CCC2(CCCN(c3ccccn3)C2)CC1 | inactive |  |
| c1ccc(CCCCN2CCC(c3ccccc3)CC2)cc1 | inactive |  |
| Cc1nnc(NC(=O)CSc2nc3c([nH]c4ccccc43)c(=O)n2-c2cccc(Cl)c2)s1 | inactive |  |
| COc1ccc2c(c1)CCc1c(C(=O)Nc3cc(C)ccc3O)noc1-2 | inactive |  |
| CCc1ccccc1N1C(=O)CN(S(=O)(=O)CC)CC1(C)C(=O)NC1CCCCC1 (stereo not drawn) | inactive |  |
| CCc1ccc2oc(-c3ccc(C)c(NC(=O)/C=C/c4ccco4)c3)nc2c1 | inactive |  |
| Cc1ccccc1Cn1nc(C)c(NC(=O)c2cc(-c3ccc(F)cc3)on2)c1C | inactive |  |
| CC1CN/C(=C\C(=O)c2ccc(Br)cc2)C(=O)N1 (stereo not drawn) | 12.6 µM (active) |  |
| CCOC(=O)C(=O)C1C(=O)Nc2ccccc21 (stereo not drawn) | inactive |  |
| COc1ccccc1C1CN(Cc2ccccc2O)Cc2ccccc2O1 (stereo not drawn) | inactive |  |

| SMILES | Potency | activity change, negative = inhibition |
| --- | --- | --- |
| CCCc1nc2c([nH]1)C(c1cccnc1)C(C#N)=C(N)O2 (stereo not drawn) | inactive |  |
| Cc1ccc(CNC(=O)COC(=O)C2CCC2)cc1 | 31.6 µM (active) |  |
| CC(C)CNC(=O)C1CCCN(S(=O)(=O)c2ccc(-n3cnnn3)cc2)C1 (stereo not drawn) | inactive |  |
| Cc1ccc(Nc2nc(CSc3nnc(-c4ccncc4)n3-c3ccccc3C)cs2)cc1 | 31.6 µM (active) |  |
| O=C(c1ccco1)N1CCC[C@@]2(CCN(c3ccccc3)C2)C1 | inactive |  |
| Cc1[nH]c(=O)c(C(=O)/C=C/c2ccccc2)c2c1CCCC2 | 12.6 µM (active) |  |
| CCOc1ccc(-c2ccc(SCC(=O)N3CCOCC3)nn2)cc1 | inactive |  |
| O=C(NCC1Cc2cc(F)cc(-c3cnccn3)c2O1)C1COc2ccccc2O1 (stereo not drawn) | inactive |  |
| Cc1csc(OCC(=O)Nc2ccc(C)c(C)c2)n1 | inactive |  |
| O=C(c1ccccc1)c1ccc2nc(N3CCCCC3)c3nncn3c2c1 | 10 µM (active) |  |
| COc1cc2c(cc1O)C(SC)=NC(C)(C)C2 | 20 µM (active) |  |
| CCN(CCCNC(=O)Cn1ncc2c([nH]c3ccccc32)c1=O)c1cccc(C)c1 | inactive |  |
| CC1=C(c2ccc(F)cc2)S(=O)(=O)N=C1N1CCC(C(=O)NCCc2ccccc2C)CC1 | inactive |  |
| CS(=O)(=O)N1CCC2(CC1)CN(Cc1cc(C(F)(F)F)cc(C(F)(F)F)c1)C2 | inactive |  |
| O=C(Nc1ccc(F)cc1)C1CCCN(S(=O)(=O)c2ccc(-n3cnnn3)cc2)C1 (stereo not drawn) | inactive |  |
| COc1ccc(CNC(=O)c2c[nH]c3c(OC)cc(OC)cc3c2=O)cc1 | inactive |  |
| O=C(C(=O)N1CCOc2ccc(CN3CCN(Cc4ccccn4)CC3)cc2C1)c1ccccc1 | inactive |  |
| CCCCN(CC)CCCNC(=O)CS(=O)(=O)Cc1nc(-c2cccc(OC)c2)oc1C | inactive |  |
| CCOC(=O)C1C(=O)C=C(c2ccc(OC)cc2)CC1c1ccco1 (stereo not drawn) | inactive |  |
| CC(C)(C)c1ccc(OC(=O)N2CCCCC2)cc1 | inactive |  |
| Cc1ccc(C)c(N2CCN(C(=O)CCCCCn3c(=S)[nH]c4ccc(N5CCOCC5)cc4c3=O)CC2)c1 | 3.16 µM (active) |  |
| CC(C)C(=O)NC(C)c1nnc2n1CCN(Cc1cccc3ncccc13)CC2 (stereo not drawn) | inactive |  |
| O=C(Nc1cccc(NC(=O)N2CCN(c3ccccc3)CC2)c1)N1CCN(c2ccccc2)CC1 | 25.1 µM (active) |  |
| CC1CCCCC1NC(=O)/C(C#N)=C/C=C/c1ccccc1[N+](=O)[O-] (stereo not drawn) | 28.2 µM (active) |  |
| COc1ccc(C2=NS(=O)(=O)N(C)C(C(=O)NC(C)c3ccccc3)=C2)cc1 (stereo not drawn) | inactive |  |

| SMILES | Potency | activity change, negative = inhibition |
| --- | --- | --- |
| COc1ccccc1CNC(=O)c1ccc(Cl)c(S(=O)(=O)N2CCCC2)c1 | inactive |  |
| CC(=O)OCC(=O)[C@@]1(O)CCC2C3CCC4=CC(=O)CC[C@]4(C)C3C(=O)C[C@]21C (stereo partly drawn) | inactive |  |
| COC(=O)c1ccc(NC(=O)CCc2c(C)nn(-c3ccc(N4CCCC4)nn3)c2C)cc1 | inactive |  |
| N#Cc1cccc(NC(=O)COC(=O)c2ccccc2C(=O)c2ccc(Cl)c([N+](=O)[O-])c2)c1 | 28.2 µM (active) |  |
| COc1cccc(Cn2c(=O)c(CCc3ccccc3)nc3cnc(N(C)C)nc32)c1 | inactive |  |
| O=C(Nc1cccc(F)c1)N1CCC2(CC1)CCN(S(=O)(=O)c1ccccc1)CC2 | inactive |  |
| Cc1oc(-c2cccc(NC(=O)c3ccccc3)c2)nc1CNC(=O)c1cnc2ccccn2c1=O | inactive |  |
| COc1cc(C)c(CN2CCc3nnc(C(C)NC(=O)c4cccnc4)n3CC2)cc1C (stereo not drawn) | inactive |  |
| Oc1ccc(-c2c(-c3ccccc3)nn3c(C(F)(F)F)cc(C(F)(F)F)nc23)cc1 | inactive |  |
| CC(C)N1C[C@@H](NCc2ccccc2O)C[C@H]1C(=O)N1CCN(c2cccc(C(F)(F)F)c2)CC1 | inactive |  |
| CC1CCCN(Cc2nc3c(c(=O)n(C)c(=O)n3C)n2CC(=O)c2ccccc2)C1 (stereo not drawn) | inactive |  |
| O=C(Cc1ccc(Cl)cc1)NCC(c1cccs1)S(=O)(=O)c1ccc(Cl)cc1 (stereo not drawn) | inactive |  |
| CCOC(=O)c1c(NC(=O)c2cc(CC)on2)sc(C(C)=O)c1C | inactive |  |
| Cc1nnc(SCc2cc(=O)c3cc(F)ccc3[nH]2)n1C | inactive |  |
| COc1ccc(CCCOC(Cn2ccnc2)c2ccc(OC)cc2)cc1 (stereo not drawn) | inactive |  |
| COc1ccc(CC(=O)Nc2nc(-c3ccc(F)c(F)c3)cs2)cc1OC | 17.8 µM (active) |  |
| CCOC(=O)C1=C(c2ccccc2)Nc2ncnn2C1c1ccc(Cl)cc1 (stereo not drawn) | inactive |  |
| CCCCc1c(-c2ccc(Br)cc2)ncn1CCc1ccccc1OC | 35.5 µM (active) |  |
| COc1ccc(C(=O)Nc2ccccc2C(=O)N/N=C/c2ccc(O)c(OC)c2)cc1 | 3.98 µM (active) |  |
| O=C(O)CCc1cccnc1 | inactive |  |
| O=C(NCc1cccnc1)c1ccc(CS(=O)(=O)c2ccc(Br)cc2)o1 | inactive |  |
| CN(C)c1ncc2nc(-c3ccc(F)cc3)c(=O)n(Cc3ccc(F)cc3)c2n1 | inactive |  |
| COc1ccc(CCNC(=O)C(=O)NCC(c2ccco2)S(=O)(=O)c2cccs2)cc1OC (stereo not drawn) | inactive |  |
